From paper doi:10.1101/2024.03.05.583629

target: pT7_6His-AlfaTag-ZIF268 (human, UniProt P18146 335-423); test: PADIT-seq; conditions: dsDNA, one strand shown

With “CTCGAGGATATCAAGATCTGGCCTCGGCCGCGCCCGCGGAACCTCTAGCTAGCCGACTCACTATAGGGATAATCGCCCTGAGCAAAGACC” as the sequence, how does the binding signal read?
Its binding signal is 0.0207 ± 0.105 log2FC.

Which binding signal does the source give for “CTCGAGGATATCAAGATCTGGCCTCGGCATTTTATATGGAACCTCTAGCTAGCCGACTCACTATAGGGATAATCGCCCTGAGCAAAGACC” here?
The binding signal was 0.238 ± 0.0895 log2FC.

With “CTCGAGGATATCAAGATCTGGCCTCGGCGTTTTAGTGGGAACCTCTAGCTAGCCGACTCACTATAGGGATAATCGCCCTGAGCAAAGACC” as the sequence, how does the binding signal read?
The binding signal was 0.0814 ± 0.0894 log2FC.

Which binding signal does the source give for “CTCGAGGATATCAAGATCTGGCCTCGGCTCATGGGCGGGAACCTCTAGCTAGCCGACTCACTATAGGGATAATCGCCCTGAGCAAAGACC” here?
Its binding signal is 0.0784 ± 0.105 log2FC.

How did the binding signal turn out when “CTCGAGGATATCAAGATCTGGCCTCGGCGTTTTAACGGGAACCTCTAGCTAGCCGACTCACTATAGGGATAATCGCCCTGAGCAAAGACC” was run?
The binding signal was 0.0881 ± 0.0918 log2FC.

For “CTCGAGGATATCAAGATCTGGCCTCGGCCGCCACCGCGGAACCTCTAGCTAGCCGACTCACTATAGGGATAATCGCCCTGAGCAAAGACC”, which binding signal is on record?
Its binding signal is 0.142 ± 0.0977 log2FC.

How did the binding signal turn out when “CTCGAGGATATCAAGATCTGGCCTCGGCCGCTTTCGCGGAACCTCTAGCTAGCCGACTCACTATAGGGATAATCGCCCTGAGCAAAGACC” was run?
Its binding signal is 0.0116 ± 0.104 log2FC.

How did the binding signal turn out when “CTCGAGGATATCAAGATCTGGCCTCGGCAGGTTAAAAGGAACCTCTAGCTAGCCGACTCACTATAGGGATAATCGCCCTGAGCAAAGACC” was run?
The binding signal was 0.0674 ± 0.0711 log2FC.

With “CTCGAGGATATCAAGATCTGGCCTCGGCGCGTGGATAGGAACCTCTAGCTAGCCGACTCACTATAGGGATAATCGCCCTGAGCAAAGACC” as the sequence, how does the binding signal read?
The binding signal was 0.0372 ± 0.0987 log2FC.

Which binding signal does the source give for “CTCGAGGATATCAAGATCTGGCCTCGGCACAGTAAAAGGAACCTCTAGCTAGCCGACTCACTATAGGGATAATCGCCCTGAGCAAAGACC” here?
Its binding signal is 0.04 ± 0.0816 log2FC.

With “CTCGAGGATATCAAGATCTGGCCTCGGCTTTTTAGGCGGAACCTCTAGCTAGCCGACTCACTATAGGGATAATCGCCCTGAGCAAAGACC” as the sequence, how does the binding signal read?
Its binding signal is 0.0276 ± 0.11 log2FC.

How did the binding signal turn out when “CTCGAGGATATCAAGATCTGGCCTCGGCGGGATAAAAGGAACCTCTAGCTAGCCGACTCACTATAGGGATAATCGCCCTGAGCAAAGACC” was run?
The binding signal was 0.0461 ± 0.0742 log2FC.

How did the binding signal turn out when “CTCGAGGATATCAAGATCTGGCCTCGGCATTTTAATCGGAACCTCTAGCTAGCCGACTCACTATAGGGATAATCGCCCTGAGCAAAGACC” was run?
The binding signal was 0.0175 ± 0.09 log2FC.

With “CTCGAGGATATCAAGATCTGGCCTCGGCGCGTGGTTAGGAACCTCTAGCTAGCCGACTCACTATAGGGATAATCGCCCTGAGCAAAGACC” as the sequence, how does the binding signal read?
Its binding signal is 0.357 ± 0.094 log2FC.

How did the binding signal turn out when “CTCGAGGATATCAAGATCTGGCCTCGGCAAACTAAAAGGAACCTCTAGCTAGCCGACTCACTATAGGGATAATCGCCCTGAGCAAAGACC” was run?
Its binding signal is 0.0456 ± 0.191 log2FC.

How did the binding signal turn out when “CTCGAGGATATCAAGATCTGGCCTCGGCGTATGGGCGGGAACCTCTAGCTAGCCGACTCACTATAGGGATAATCGCCCTGAGCAAAGACC” was run?
Its binding signal is 0.246 ± 0.0831 log2FC.

How did the binding signal turn out when “CTCGAGGATATCAAGATCTGGCCTCGGCTCCCCACGCGGAACCTCTAGCTAGCCGACTCACTATAGGGATAATCGCCCTGAGCAAAGACC” was run?
The binding signal was 0.208 ± 0.106 log2FC.

With “CTCGAGGATATCAAGATCTGGCCTCGGCGCGTTGGCGGGAACCTCTAGCTAGCCGACTCACTATAGGGATAATCGCCCTGAGCAAAGACC” as the sequence, how does the binding signal read?
Its binding signal is 1.75 ± 0.117 log2FC.

“CTCGAGGATATCAAGATCTGGCCTCGGCAAATGGGCGGGAACCTCTAGCTAGCCGACTCACTATAGGGATAATCGCCCTGAGCAAAGACC” was tested. Which binding signal did it give?
Its binding signal is 0.157 ± 0.0868 log2FC.

For “CTCGAGGATATCAAGATCTGGCCTCGGCGCGTGGACTGGAACCTCTAGCTAGCCGACTCACTATAGGGATAATCGCCCTGAGCAAAGACC”, which binding signal is on record?
Its binding signal is 0.0272 ± 0.108 log2FC.

For “CTCGAGGATATCAAGATCTGGCCTCGGCGCGTGGTATGGAACCTCTAGCTAGCCGACTCACTATAGGGATAATCGCCCTGAGCAAAGACC”, which binding signal is on record?
Its binding signal is 0.45 ± 0.0837 log2FC.

Which binding signal does the source give for “CTCGAGGATATCAAGATCTGGCCTCGGCAGATTAAAAGGAACCTCTAGCTAGCCGACTCACTATAGGGATAATCGCCCTGAGCAAAGACC” here?
The binding signal was 0.0127 ± 0.0692 log2FC.

Which binding signal does the source give for “CTCGAGGATATCAAGATCTGGCCTCGGCGCATGGGCGGGAACCTCTAGCTAGCCGACTCACTATAGGGATAATCGCCCTGAGCAAAGACC” here?
Its binding signal is 0.51 ± 0.0916 log2FC.

How did the binding signal turn out when “CTCGAGGATATCAAGATCTGGCCTCGGCGTTTTAAGTGGAACCTCTAGCTAGCCGACTCACTATAGGGATAATCGCCCTGAGCAAAGACC” was run?
The binding signal was 0.00666 ± 0.106 log2FC.

“CTCGAGGATATCAAGATCTGGCCTCGGCATTTTAATAGGAACCTCTAGCTAGCCGACTCACTATAGGGATAATCGCCCTGAGCAAAGACC” was tested. Which binding signal did it give?
The binding signal was 0.0148 ± 0.0814 log2FC.

For “CTCGAGGATATCAAGATCTGGCCTCGGCCGATGGGCGGGAACCTCTAGCTAGCCGACTCACTATAGGGATAATCGCCCTGAGCAAAGACC”, which binding signal is on record?
Its binding signal is 0.00701 ± 0.0902 log2FC.
